Screening data deposited in PubChem BioAssay by several laboratories.
Wnt act = activates Wnt/beta-catenin signaling in a reporter cell assay; activator, plate reader; activation, % at 9.35 µM; actives 1.2% (n = 300,000); AID 743398; in the data active means activation above about 30%, passing the limit was not always enough; inconclusive means no clear call, values can overlap the other calls
ssDAF12 agonist = activates DAF-12 receptor from parasite S. stercoralis; activation, % at 6.8 µM; AID 652126; actives 1% (n = 370,000); HEK293 ssDAF-12/GRIP1 lit1-tk-luc reporter, luminescence; % of 3 µM dafachronic acid response;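 active means activation above the mean over all tested compounds plus 3 SD, cut at about 0.9% in these data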
hcDAF12 agonist = activators of H. contortus DAF-12 nuclear receptor; HEK293 hcDAF-12 lit1-tk-luc reporter, luminescence; 0% DMSO, 100% Δ7-dafachronic acid; activation, % at 6.8 µM; actives 1.4% (n = 370,000); AID 652067;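 active means activation above the mean of all tested compounds plus 3 SD, cut at about 5.5% in these data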
esBAF inh = SWI/SNF esBAF complex inhibition | mouse ES cells, Bmi1-luciferase knock-in reporter, 24 h; 100% = twice the neutral-well signal | reporter increase, % at 12.5 µM | actives 2% (n = 350,000) | AID 602393; in the data active means activation above about 40%; inconclusive means no clear call, values can overlap the other calls;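 further: a rise in the Bmi1 reporter signal indicates esBAF inhibition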
DAX1 StAR inh = inhibitors of DAX1 repression of SF-1 activated StAR promoter; actives 1.1% (n = 370,000); inhibition, % at 6.8 µM; HEK293T StAR-luciferase reporter, SF-1/DAX-1 repression relief;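 active means inhibition above the mean over all tested compounds plus 3 SD, cut at about 3.6% in these data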;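 further: higher inhibition means more luminescence from relief of DAX-1 repression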
hgDAF-12 ag = hgDAF-12 agonism, primary luciferase screen; actives 1.8% (n = 370,000); HEK293 GAL4-hgDAF12 UAS-luciferase reporter, agonist luminescence; normalized to butyrate control; activation, % at 6.8 µM;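 active means activation above a cutoff set at the mean of all screened compounds plus 3 SD, cut at about 10% in these data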
Numbers stand for hits; i = inactive; ? = inconclusive; nt = no result given. Only some compounds are listed: those with a hit (about 4.2% of all), similar ones and a draw of the others.

SMILES	Wnt act	ssDAF12 agonist	hcDAF12 agonist	esBAF inh	DAX1 StAR inh	hgDAF-12 ag
Cc1ccc(-c2nnc(-c3cc(C)on3)o2)cc1	49.1	i	i	i	i	11.6
C=CCn1c(SCC(=O)N2CCCC2)nc2c([nH]c3ccccc32)c1=O	i	1.0	6.3	nt	i	i
CCC1=NN(C(=O)c2ccccc2O)C(O)(c2ccccc2)C1 (configuration not stated)	i	i	i	87	i	i
CCCCNS(=O)(=O)c1ccc(NC(=O)Cc2ccccc2[N+](=O)[O-])cc1	i	2.0	i	nt	i	i
O=C(CN(C(=O)Cn1nnc(-c2ccc(F)cc2)n1)c1ccc(F)c(Cl)c1)NCC1CCCO1 (configuration not stated)	41	i	i	nt	i	i
O=C(COc1ccc2ccccc2c1)NNC(=O)Cc1ccccc1	i	i	i	i	i	i
COc1ccccc1NC(=O)CSc1nnc(Cc2ccccc2)o1	i	i	i	i	i	i
COc1ccc(S(=O)(=O)Nc2cccc3c2O[C@H](CN(C)Cc2ccncc2)[C@H](C)CN([C@H](C)CO)C3=O)cc1	nt	nt	nt	i	nt	nt
COc1ccccc1Cc1c(-c2ccccc2)nc2ccc(Br)cn12	i	i	i	52.0	i	i
CN(C)C(=O)C[C@H]1C=C[C@@H](NC(=O)C2CC2)[C@H](CO)O1	nt	nt	nt	i	nt	nt
COc1cc(/C=N/N=C(N)N)ccc1OCc1ccc(Cl)cc1	i	i	i	nt	i	i
CCOC(=O)N1CCN(C(=O)CCC(=O)N2CCOc3ccc(C)cc32)CC1	i	i	i	i	i	i
CN(C)/C=C/C(=O)/C=C/c1ccc(Cl)cc1	71	i	i	nt	i	i
Cc1ccc(CN/C=C/C(=O)c2ccc(Br)cc2)cc1	nt	nt	nt	i	nt	nt
CC(C)NC(=O)N(C)C[C@H]1Oc2cc(C#Cc3ccc(F)cc3)ccc2S(=O)(=O)N([C@H](C)CO)C[C@@H]1C	nt	nt	nt	i	nt	nt
Clc1ccccc1OCc1nnc(-c2ccccc2)o1	?	i	i	nt	i	13
COc1ccc(NC(=O)c2ccc(OCC3CCCO3)cc2)cc1OC (configuration not stated)	i	i	i	51	i	i
O=C(Nc1cc(Cl)ccc1O)c1cc(-c2ccco2)on1	i	i	i	66.7	i	i
CN1C(=O)c2cc(NC(=O)c3ccccc3)ccc2OC[C@H]2O[C@@H](CC(=O)O)CC[C@H]21	nt	nt	nt	i	nt	nt
Cc1nc(N[C@@H](Cc2c[nH]c3ccccc23)C(=O)O)c2oc3ccccc3c2n1	i	i	5.9	i	i	i
C[C@@H]1CN([C@@H](C)CO)C(=O)c2cc(NC(=O)Nc3ccc(C(F)(F)F)cc3)ccc2O[C@@H](C)CCCCO[C@@H]1CN(C)C(=O)CCCN(C)C	nt	nt	nt	i	nt	nt
COc1ccc(C(=O)Nc2ccc(N3CCN(C)CC3)cc2)cc1	i	i	i	?	i	i
O=C1NC(=O)c2c(Br)c(Br)c(Br)c(Br)c21	i	1.0	i	i	i	i
N#C/C(=C(/O)CN1CCOCC1)c1nc(-c2ccccc2)cs1	nt	i	i	i	i	i
O=C(Cc1ccc(Br)cc1)N1CCN(c2ccccc2O)CC1	i	i	i	50	i	i
SMILES	Wnt act	ssDAF12 agonist	hcDAF12 agonist	esBAF inh	DAX1 StAR inh	hgDAF-12 ag
Cn1c(NC(=O)/C=C\c2ccccc2)cc(=O)n(C)c1=O	i	1.1	i	?	i	i
Cc1cccc(OCC(=O)N2CCC(c3ccccc3)C2)c1 (configuration not stated)	nt	i	i	i	i	10
c1ccc2c(c1)ncn2CCCOc1ccc2c(c1)CCC2	38	i	i	i	i	i
CCOc1ccc(NC(=O)CSc2cn[nH]n2)cc1	i	i	i	i	i	i
CCOc1cc(/C=N/Nc2ncnc(Cl)c2N)ccc1O	nt	i	i	57.2	i	i
Cc1ccc(S(=O)(=O)N2CCCCC2)cc1NC(=O)COC(=O)Cc1c(F)cccc1Cl	nt	i	6.1	nt	i	i
COCCn1c(SCC(=O)Nc2cc(C)on2)nc2c([nH]c3ccccc32)c1=O	i	i	i	i	i	i
O=C(CCCOC(=O)c1ccc(O)cc1)c1ccccc1	i	i	i	43	i	i
CN1CCCC1CCNc1ccc2oc3ccccc3c(=O)c2c1 (configuration not stated)	i	i	i	nt	i	i
CCCC1NC(=O)c2cc3ccccc3cc2-n2c1nc1cc(Cl)ccc1c2=O (configuration not stated)	i	1.4	i	i	i	i
O=C(NC1CC1)c1cc(-c2ccccn2)nc2ccccc12	nt	i	i	i	i	i
COc1ccc(NC(=O)N(C)C[C@@H]2Oc3ccc(NS(=O)(=O)c4ccc(F)cc4)cc3C(=O)N([C@@H](C)CO)C[C@@H]2C)cc1	nt	nt	nt	i	nt	nt
COc1c(OC(C)=O)ccc(/C=C/c2ccc3cccc(OC)c3n2)c1[N+](=O)[O-]	32	i	i	nt	i	i
c1ccc(OCCSc2nc3ccccc3o2)cc1	nt	i	i	86.6	i	i
CCOC(=O)C1=C(CP(=O)(c2ccccc2)c2ccccc2)NC(=O)NC1c1ccc(OC)cc1 (configuration not stated)	83.8	i	i	nt	i	i
O=C1/C(=C\c2ccsc2)N2CCC1CC2	32.7	i	i	i	i	i
COc1ccccc1C1c2[nH]c3ccccc3c2CCN1Cc1cnc(C)s1 (configuration not stated)	i	i	i	i	i	i
O=c1c2ccccc2nc2sc(Nc3cccc(Cl)c3)nn12	i	i	i	46.1	i	i
Cc1cc(C(=O)CSc2nc3ccccc3[nH]2)c(C)n1C	62.0	1.1	i	nt	3.7	10.9
Clc1cccc(Cl)c1CSc1cc2c(nn1)-c1ccccc1CC2	i	i	i	i	i	i
N#CCc1nc2n(n1)Cc1ccccc1-2	nt	i	i	i	i	i
CCCC(=O)N/C(N)=N/c1nc2ccccc2o1	46	i	i	nt	i	i
C[C@H]1CN([C@@H](C)CO)C(=O)c2cc(-c3ccc(C#N)cc3)cnc2O[C@H]1CN(C)C(=O)c1ccccc1	nt	nt	nt	i	nt	nt
CN(C)c1cccc(C(=O)OCC(=O)N(Cc2ccccc2)C2CCS(=O)(=O)C2)c1 (configuration not stated)	i	i	i	46	i	i
O=C(Nc1cccc(C(=O)Nc2ccc(F)cc2F)c1)c1ccccc1	i	i	i	i	i	i
SMILES	Wnt act	ssDAF12 agonist	hcDAF12 agonist	esBAF inh	DAX1 StAR inh	hgDAF-12 ag
C[C@H](O)C#Cc1ccc2c(c1)O[C@H](CN(C)C(=O)CC1CC1)[C@H](C)CN([C@H](C)CO)S2(=O)=O	nt	nt	nt	i	nt	nt
C[C@@H]1CN([C@@H](C)CO)C(=O)Cc2cc(NC(=O)Cc3ccccc3)ccc2O[C@@H]1CN(C)S(=O)(=O)c1cn(C)cn1	nt	nt	nt	i	nt	nt
CCOc1c(OC(C)=O)ccc(/C=C/c2ccc3cccc(OC(C)=O)c3n2)c1[N+](=O)[O-]	i	nt	nt	66	nt	nt
O=C(N[C@@H]1CC[C@H](CCNC(=O)c2ccccc2F)O[C@@H]1CO)c1ccc2c(c1)OCO2	nt	nt	nt	i	nt	nt
O=C1c2ccccc2C(=O)C1Cc1cccc2ccccc12	i	0.9	i	i	i	i
O=C(C[C@@H]1C=C[C@H](NS(=O)(=O)c2ccc(F)cc2)[C@@H](CO)O1)N1CCN(c2ccccc2)CC1	nt	nt	nt	i	nt	nt
